Data from PubChem BioAssay (NCI).
About 79,000 compounds went through this panel and 15% of them were active in at least one assay; those are over-represented in the sample as a whole. Calls of active or inactive are those of the source. Cut-off read from the data, not from the text of the source: active = growth inhibition above about 70%; inactive = the rest.

Legend:
[1] = NCI Yeast Anticancer Drug Screen. Data for the rad50 strain (AID 155);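 note: 0% = growth of vehicle-only cultures of the same strain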; settings: S. cerevisiae rad50 strain growth inhibition; at 50.0 µM; hits give high values
How it was run: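 Compounds were tested on a yeast strain with an engineered DNA damage repair alteration; the reported value is growth inhibition normalised to vehicle treatment.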

[2] = NCI Yeast Anticancer Drug Screen. Data for the mec2-1 strain (AID 157); settings: S. cerevisiae mec2-1 strain, at 50.0 µM, hits give high values
How it was run: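 Readout is yeast growth inhibition, normalised to vehicle-treated controls, in the mec2-1 strain exposed to compound.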

[3] = NCI Yeast Anticancer Drug Screen. Data for the sgs1 mgt1 strain (AID 161);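 note: 0% = growth of cultures given vehicle only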; settings: S. cerevisiae sgs1 mgt1 strain, at 50.0 µM, hits give high values
How it was run: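 Yeast cells carrying a defined DNA-repair defect were exposed to test compounds. Growth inhibition was measured relative to vehicle-treated controls.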

[4] = NCI Yeast Anticancer Drug Screen. Data for the cln2 rad14 strain (AID 165);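 note: 0% = growth equal to vehicle treated cultures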; settings: S. cerevisiae cln2 rad14 strain, at 50.0 µM, hits give high values
How it was run: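 Relative to vehicle controls, growth inhibition of compound-treated cln2 rad14 yeast was recorded.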

[5] = NCI Yeast Anticancer Drug Screen. Data for the bub3 strain (AID 167); settings: S. cerevisiae bub3 mutant strain, at 50.0 µM, hits give high values
How it was run: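 Growth of a checkpoint-deficient yeast mutant is measured after compound exposure. Values represent inhibition relative to vehicle.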

[6] = NCI Yeast Anticancer Drug Screen. Data for the mlh1 rad18 strain (AID 175); settings: S. cerevisiae mlh1 rad18 strain growth inhibition; at 50.0 µM; hits give high values
How it was run: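 Test agents were incubated with a yeast strain of defined genotype (DNA damage repair defect). Inhibition of growth was derived by comparison with vehicle-exposed cultures.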

Measured: growth inhibition

CC(C)(C)NC(=O)Oc1cccnc1
inactive: [1] 7.1% | [2] -4.6% | [3] -12.6% | [4] -42.4% | [5] 27.6% | [6] 8%

COc1ccc2c(c1)CC[C@@H]1[C@@H]2CC[C@]2(C)[C@H](S)CC[C@@H]12
inactive: [1] -3.45% | [2] -15.7% | [3] 21.4% | [4] -41% | [5] 18.1% | [6] -7.3%

O=C(NC(O)(C(F)(F)F)C(F)(F)F)c1ccccc1
inactive: [1] -5.35% | [2] 6.85% | [3] 10.7% | [4] 0.9% | [5] -7.05% | [6] -6.95%

NC(=S)N/N=C/C=C/c1ccco1
inactive: [1] 8.9% | [2] 0.25% | [3] 30.6% | [4] -41.5% | [5] 20.3% | [6] 52%

COc1ccc2c(C(=O)O)cc3c4ccccc4ncc3c2c1
inactive: [1] 9.4% | [2] 6.65% | [3] -6.75% | [4] 26.9% | [5] -17.9% | [6] -13.2%

Cc1ccc2nc3c(C)c(Cl)c(=O)cc-3sc2c1
inactive: [1] 7% | [2] 19.4% | [3] 7.4% | [4] -0.1% | [5] -2.4% | [6] 36.5%

CC(F)(F)C(F)(F)C(=O)CC(=O)C(F)(F)F.CC(F)(F)C(F)(F)C(=O)CC(=O)C(F)(F)F.[Cu]
inactive: [1] -9.15% | [2] -20.4% | [3] -9.75% | [4] -72% | [5] 1.95% | [6] -43.6%

O=C(Nc1ccc(S(=O)(=O)N2CCCCC2)cc1)Oc1ccccc1C(=O)O
inactive: [1] 26.4% | [2] -4.5% | [3] 3.15% | [4] 16.1% | [5] -1.65% | [6] 4.8%

COc1cc(NC(C)=O)c2nccnc2c1
inactive: [1] -16.4% | [2] -21.6% | [3] 0.1% | [4] -20.6% | [5] -0.95% | [6] -14.2%

COC(=O)C1CC(=O)N(C)c2sc(C)c(C)c2C1=O (stereo unspecified)
inactive: [4] 36.5%
active: [1] 83.9% | [2] 94.5% | [3] 89% | [5] 87.7% | [6] 95.7%

N#CC1(c2ccccc2)C(c2ccccc2)CC(O)(c2ccccc2)C(C(=O)c2ccccc2)C1c1ccccc1 (stereo unspecified)
inactive: [1] 19.9% | [2] 4.75% | [3] 3.5% | [4] 14.3% | [5] -1.1% | [6] -3.5%

c1ccc(C(c2ccccc2)c2ccccc2)cc1
inactive: [1] -20.6% | [2] -20.4% | [3] -16.1% | [4] -10.3% | [5] -8.7% | [6] -23.6%

Cn1cnc2cc3c(cc2c1=O)nc1n3CCCC1
inactive: [1] -1.7% | [2] -2.5% | [3] -12.6% | [4] -12.4% | [5] -6.75% | [6] -6.8%

CCCCCCCNC1=C(O)c2ccccc2C(=O)C1=O
inactive: [1] -11.4% | [2] 15.8% | [3] 2.2% | [4] -44.2% | [5] 12.3% | [6] 6.2%

CN(N)C(=O)NCCCl
inactive: [1] -9.1% | [2] -4.6% | [3] 8.25% | [4] 13.4% | [5] -28% | [6] -1.8%

Cc1cc(=O)[nH]c2c1CCCC2
inactive: [1] -13.7% | [2] 10.8% | [3] 10% | [4] -38.4% | [5] -26.6% | [6] 8.25%

Cc1ccc(SCCCN(C)C)cc1
inactive: [1] 42% | [2] 17.6% | [3] 35.6% | [4] 15.2% | [5] 14.2% | [6] 16.3%

C/C(CC1SCCCS1)=C(/C)CC1SCCCS1
inactive: [1] -34.8% | [2] -38.6% | [3] -23.1% | [4] -5% | [5] 2.25% | [6] -45%

COc1ccccc1N1C(=O)C2c3[nH]c4ccccc4c3C3CCC(C(C)(C)C)CC3C2C1=O (stereo unspecified)
inactive: [1] 17.8% | [2] -11.3% | [3] -4.2% | [4] -12.2% | [5] -16.2% | [6] 5.5%

CCC(=O)Nc1ccccc1-c1ccccc1
inactive: [1] 25.6% | [2] 19% | [3] 16.9% | [4] 7.6% | [5] -1.8% | [6] 2.5%

O=C(Oc1ccc[nH]c1=O)C1CC1
inactive: [1] 17.9% | [2] 7.45% | [3] 67.2% | [4] 14% | [5] 22.2% | [6] 38%

O=C(O)C#Cc1cccc(Cl)c1
inactive: [1] -20.4% | [2] -24.3% | [3] -14.1% | [4] -9.9% | [5] -16.5% | [6] -12.8%

Cc1ccc(/S(Cc2ccccc2)=N\S(=O)(=O)c2ccc(C)cc2)cc1 (stereo unspecified)
inactive: [1] -40.2% | [2] -36% | [3] -60.9% | [4] -13.3% | [5] -27.8% | [6] -33.1%

C=C1CCCCCCCCCCC12SCCCS2
inactive: [1] -42.1% | [2] 7.6% | [3] -25.7% | [4] -11.9% | [5] 20% | [6] -26.6%

CC12CC(c3ccccc3)C(C)(C(c3ccccc3)=C1c1ccccc1)C2(O)c1ccccc1 (stereo unspecified)
inactive: [1] -2.85% | [2] 0.1% | [3] 12.7% | [4] -13.3% | [5] -2.45% | [6] 13.4%

O=S(=O)(C(=C(c1ccccc1)c1ccccc1)c1ccccc1)c1ccccc1
inactive: [1] 42.1% | [3] 19.9% | [4] 17.8% | [5] 6.35% | [6] 68%
active: [2] 99.5%

CCN(CC)c1ccc2c(c1)C(O)c1ccccc1-2 (stereo unspecified)
inactive: [1] -3.75% | [2] -20.4% | [3] -5.7% | [4] -12.4% | [5] 14.4% | [6] 17.6%

O=c1[nH]c(-c2ccccc2)c([N+](=O)[O-])c(=O)[nH]1
inactive: [1] 10.7% | [2] -6.25% | [3] -7.65% | [4] -60.2% | [5] 5.95% | [6] 13.6%

c1coc(C2OCCO2)c1
inactive: [1] -24.1% | [2] -31.6% | [3] -26.6% | [4] 6.75% | [5] -21.8% | [6] -3.1%

CCOC(=O)C1=CN(Cc2ccccc2)C2ON=C(c3ccc(Cl)cc3)C2C1 (stereo unspecified)
inactive: [1] 0.05% | [2] 2.3% | [3] -11.8% | [4] -2.35% | [5] -0.75% | [6] -0.6%

OCC(CO)(CO)COCC(CO)(CO)CO
inactive: [1] 8.5% | [2] -25.1% | [3] 6.75% | [4] 10% | [5] -12.3% | [6] 13.1%

O=C(S)C(=O)Cc1cn[nH]n1
inactive: [1] -3.95% | [2] -1.9% | [3] -4.5% | [4] 6.15% | [5] -7.25% | [6] -26.8%

CC12CCC(=O)C=C1CCC1C2C(=O)CC2(C)C1CCC2(O)C(=O)Cn1c(=O)[nH]cc(F)c1=O (stereo unspecified)
inactive: [1] 5.95% | [2] -5.8% | [3] 3.55% | [4] 5.65% | [5] -0.85% | [6] 2.3%

O=C(O)CCc1ccsc1
inactive: [1] -17.6% | [2] 4.55% | [3] -21.9% | [4] -28.4% | [5] -10.5% | [6] 4.45%

c1ccc2c(c1)[nH]c1ccncc12
inactive: [1] -0.85% | [2] 0.1% | [3] -1.6% | [4] -40% | [5] -9.7% | [6] 3.7%

Cc1cc(C)[n+](C)c2cc3ccccc3cc12
inactive: [1] 26.4% | [2] -20.2% | [3] 20.9% | [4] 44.2% | [5] -8.55% | [6] -28.5%

CP(=O)(c1ccccc1)c1ccccc1OCCCOCCCOc1ccccc1P(C)(=O)c1ccccc1 (stereo unspecified)
inactive: [1] -4.8% | [2] 3.4% | [3] 0.45% | [4] 8.1% | [5] -3.55% | [6] -10.6%

CN1CCN(CCCO)CC1
inactive: [1] -15.2% | [2] 3.3% | [3] -8.85% | [4] -16.4% | [5] 5.05% | [6] -0.25%

COC(=O)CCCCCCCCCCC1C=CCC1 (stereo unspecified)
inactive: [1] -3.5% | [2] -23% | [3] 11.4% | [4] 9.8% | [5] -3.45% | [6] 0.5%

Cc1cc2nc(-c3ccccc3O)[nH]c2cc1C
inactive: [1] -14.2% | [2] -29.9% | [3] -5.25% | [4] 2.1% | [5] -29.6% | [6] 9.35%

Cc1nc(N)sc1C(=O)/C=C\c1ccc2c(c1)OCO2
inactive: [1] 21.4% | [2] -3.2% | [3] 23.4% | [4] 10.3% | [5] 5.2% | [6] 35.4%
